A word on the inhibition: it is the relative decrease from the control value, in per cent.

Hit rate of the full screen: of about 360,000 compounds, about 1,500 (0.42%) were called active. The entries come from a sample that favours actives as a whole. A number with no mark means an inactive call. No stated cut-off is given here; in the data, active means inhibition above about 13% (passing the limit was not always enough); inactive means the rest.

The target of the assay is Lon protease (Escherichia coli (strain K12)) (UniProt P0A9M0). In words: E. coli eLon protease inhibition – biochemical, fluorescence polarization, primary screen (AID 602123).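 Further: 0% = enzyme with probe and DMSO and 100% = no enzyme.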 Conditions: purified E. coli Lon protease, at 7.94 µM, hits give high values.
Lon protease (Escherichia coli (strain K12)), sequence (P0A9M0 whole entry, looked up): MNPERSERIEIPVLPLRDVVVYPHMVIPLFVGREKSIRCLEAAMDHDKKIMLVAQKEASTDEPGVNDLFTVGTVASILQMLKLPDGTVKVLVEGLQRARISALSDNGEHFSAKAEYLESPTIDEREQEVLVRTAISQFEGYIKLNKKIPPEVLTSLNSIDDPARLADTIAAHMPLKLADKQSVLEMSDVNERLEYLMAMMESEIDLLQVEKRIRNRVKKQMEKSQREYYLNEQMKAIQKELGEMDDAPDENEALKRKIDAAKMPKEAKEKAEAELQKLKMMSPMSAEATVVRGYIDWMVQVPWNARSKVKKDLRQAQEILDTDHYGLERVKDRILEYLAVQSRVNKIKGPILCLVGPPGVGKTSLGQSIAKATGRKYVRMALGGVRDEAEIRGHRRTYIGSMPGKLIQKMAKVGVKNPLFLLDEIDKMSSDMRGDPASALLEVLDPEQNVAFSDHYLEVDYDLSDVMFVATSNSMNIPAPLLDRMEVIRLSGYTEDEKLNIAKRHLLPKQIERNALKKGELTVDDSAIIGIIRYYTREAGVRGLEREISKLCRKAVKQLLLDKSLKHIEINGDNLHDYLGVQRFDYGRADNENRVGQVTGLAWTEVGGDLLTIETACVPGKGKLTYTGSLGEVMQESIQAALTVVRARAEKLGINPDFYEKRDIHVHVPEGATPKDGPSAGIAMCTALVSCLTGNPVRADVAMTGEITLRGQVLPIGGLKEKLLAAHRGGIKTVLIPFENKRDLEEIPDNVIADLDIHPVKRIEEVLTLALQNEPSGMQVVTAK
For `COc1cccc(CNC(=O)CCC2CCCN(C(=O)c3ccc(F)c(Cl)c3)C2)c1` (configuration not stated), the inhibition was -13.9%. For `COc1ncnc2c1N=C1CC(C)(C)CC(N)=C1S2`, the inhibition was 65.4% (active). In the case of `Cc1cc(-c2nnc(CCC(=O)NC(c3ccccc3)c3ccccc3)o2)no1` it was 5.3%; in that of `CC(C)Oc1ccc(/C=N/NC(=O)c2nnn(-c3nonc3N)c2CN(C)C2CCCCC2)cc1`, 1.38%. As for `CCOC(=O)C1(C(F)(F)F)N=C(N(C)C)OC(N(C)C)=N1`, the inhibition was 1.25%.

Consider `CCOC(=O)CC(NC(=O)C1c2ccccc2Oc2ccccc21)c1ccc(C)cc1` (configuration not stated), for which the inhibition is -23.2%.

Take `CS(=O)(=O)N(C(=O)NC(=O)NC1CCS(=O)(=O)C1)C1CCCCC1` (configuration not stated): the inhibition is -6.98%. `Cc1ccc(N=C2SCCCN2C(=O)c2cccc(N3C(=O)CCC3=O)c2)cc1Cl`: the inhibition is 1.67%. With `Cc1cc(OCCN2CCCC2)cc(C(C)C)c1`, the inhibition was 3.29%.

As for `Cc1cccn2c(CNCC(C)Oc3cccnc3)c(C(=O)N3CCOCC3)nc12` (configuration not stated), the inhibition is -6.22%. As to `COc1ccc(NC(=O)CSc2nnc(Cc3ccccc3)c(=O)n2N)cc1`, the inhibition is 1.33%. For `COC(=O)c1cccc(C(=O)N2CCC(CCC(=O)NCc3ccc(F)cc3)CC2)c1`, the inhibition is -6.42%.

Regarding `O=C(OCc1cn([C@H]2C[C@H](c3ccccc3)N(C(=O)c3cccs3)C[C@@H]2O)nn1)c1ccccc1`, the inhibition is 2.92%. On to `CCn1c(=S)[nH]c2cc(S(=O)(=O)N3CCOCC3)ccc21`, for which the inhibition is 3.25%. On to `c1ccc(CSc2nnc(-c3ccco3)c(-c3ccco3)n2)cc1`, for which the inhibition is 86.1% (active). Turning to `O=C(COc1ccc(/C=N/NS(=O)(=O)c2ccccc2)cc1)NCCc1ccccc1`, the inhibition was -5.95%. In the case of `COc1ccc(-c2cc(NC(C)=O)c3ncc(-c4cc(OC)c(OC)c(OC)c4)n3c2)cn1` it was 2.07%. Consider `COc1ccc(C2=CC(c3cccc(OC)c3)n3nnnc3N2)cc1` (configuration not stated), for which the inhibition was 16.1% (active). In the case of `Cc1cc(Br)ccc1NC(=O)CN(C)C(=O)CN1C(=O)NC2(CCCC2)C1=O`, the inhibition is -8.08%. Consider `O=C(C1CCCO1)N1CCN(C(=S)NC2CC2)CC1` (configuration not stated), for which the inhibition is -2.14%.

Regarding `O=C1NC[C@@H](CCCCN2CCN(CCc3ccc(O)cc3)C(=O)C2=O)N(CC2CCCCC2)C1=O`, the inhibition was -2.96%. `COC(=O)Nc1ccc(S(=O)(=O)N2CCN(CCN3C(=O)C4C5C=CC(C5)C4C3=O)CC2)cc1` (configuration not stated): the inhibition was -1.58%. As for `CCOC(=O)N1CCC(NC(=O)Cc2cn(C)c3ccccc23)CC1`, the inhibition is 15.9% (active). As for `CC(=O)N1CC(C)c2scc(C)[n+]2-c2ccccc21` (configuration not stated), the figure is 20.3%. As for `COc1ccccc1C(=O)NCCC(=O)NC(C)CCc1ccccc1` (configuration not stated), the figure is 2.26%; as for `O=S(=O)(N1CCOCC1)N1CCN(c2ccccc2F)CC1`, 3.92%. As for `CC1CC(=S)Nc2ccccc2N1Cc1ccccc1` (configuration not stated), the inhibition was 6.5%. Turning to `O=C(CSc1n[nH]c(-c2cccnc2)n1)Nc1ccnc2ccccc12`, the inhibition is -1.63%. Regarding `CC(=O)c1cccc(OCC(=O)OCC(=O)Nc2cc(S(=O)(=O)N3CCCCC3)ccc2C)c1`, the inhibition is 7.88%.

Regarding `COc1ccc(-c2nc(CS(=O)CC(=O)NCc3cccnc3)c(C)o2)cc1OC` (configuration not stated), the inhibition is -14.5%. As for `COc1ccc(OC)c(NC(=O)Cc2cccs2)c1`, the figure is 32.4% (active); as for `C=CCSc1ccc(S(=O)(=O)N2CCN(C)CC2)cn1`, 2.87%. `O=S(=O)(NC1CCCCC1N1CCN(c2ccccc2F)CC1)c1ccccc1` (configuration not stated): the inhibition was -9.13%. In the case of `COc1ccc(S(=O)(=O)N2CCOCC2)cc1NC(=O)COc1ccccc1`, the inhibition was -17.8%. As for `O=C1C2C3C=CC(C4CC34)C2C(=O)N1/N=C/c1ccc(-c2ccccc2[N+](=O)[O-])o1` (configuration not stated), the figure is 15.8% (active). `COCc1cc(C(C)=O)ccc1OC`: the inhibition was -3.49%. As for `CCOC(=O)N1CCN(C(=O)C[C@@H]2C[C@@]3(C(=O)OC)CCCCC=C3N(CCC3=CCCCC3)C2=O)CC1`, the inhibition was 4.15%.

Consider `CC#CC[N+](C)(C)CCCCCC`, for which the inhibition is 11.3%. Regarding `CCCS(=O)(=O)N1CCC(C(=O)NCCCN(C)Cc2ccccc2)CC1`, the inhibition was -3.31%. Consider `CC(C)NC(=O)N1Cc2cc(C(=O)NCC(F)(F)F)nc(-c3cccc(-c4cc5ccccc5o4)c3)c2[C@@H]1CCO`, for which the inhibition was 1.84%. Turning to `COc1ccc(S(=O)(=O)N2CCCCC2c2cc(C(=O)NCc3ccc(F)cc3)no2)cc1` (configuration not stated), the inhibition is -3.9%. As for `COCC(C)NC(=O)CSc1nc2nn(-c3ccccc3)c(=O)c-2c2n1CCCCC2` (configuration not stated), the inhibition is 8.05%. For the compound `O=C(COC(=O)C12CC3CC(CC(O)(C3)C1)C2)NC12CC3CC(CC(C3)C1)C2`, the inhibition was 14.8% (active).

For the compound `CC(C)(C(=O)N1CCC1(C)C(=O)NS(=O)(=O)c1ccc(Br)cc1)c1ccccc1` (configuration not stated), the inhibition is -2.78%.

In the case of `CC1(C)OC(=O)C(=CNC(CO)C(=O)O)C(=O)O1` (configuration not stated), the inhibition is 17.8% (active). As for `Cc1nc2nc3c(cn2n1)C(=O)CC(c1ccccc1)C3` (configuration not stated), the figure is 6.37%; as for `Cc1ccc2cccc(S(=O)(=O)N3CCN(c4ccccc4F)CC3)c2n1`, 1.99%.

As for `O=C(COC(=O)c1c2c(nc3ccccc13)CCCC2)c1ccc(Br)s1`, the inhibition is -4.86%. Consider `Cc1cc(C(=O)OCC(=O)Nc2ccccc2Cl)c(C)o1`, for which the inhibition is -2.91%.

Take `COc1ccc(C)cc1NC(=O)CCS(=O)(=O)c1cccc2nonc12`: the inhibition is -0.09%.

Take `CCn1cc(C(=O)NCCCN2CCCCCC2)c(=O)c2cc(S(=O)(=O)N3CCc4ccccc4C3)ccc21`: the inhibition was 1.65%.

As for `Oc1ccc(N=Cc2sc3ccccc3c2Cl)cc1`, the inhibition is 32.3% (active). `Cc1cnc(CN(C)C(=O)C2CCC(=O)N(CCc3cccc(F)c3)C2)[nH]1` (configuration not stated): the inhibition was 0.28%. Regarding `O=C(Nc1cccc2ccccc12)c1[nH]c(-c2ccccc2)c2c1C(=O)N(C1CC1)C2=O`, the inhibition was -8.53%. As for `CCC(C)c1ccc(NC(=S)NCc2ccccn2)cc1` (configuration not stated), the figure is 0.44%; as for `NC(=O)C1CCCN(CC(=O)N2CCN(c3ccccc3)CC2)C1` (configuration not stated), -1.63%; as for `Cc1ccc2nc3c(cc(C(=O)NCCc4ccccc4)c(=N)n3CC3CCCO3)c(=O)n2c1` (configuration not stated), 18.8% (active). Consider `COc1ccc(N(CC(=O)NC2CCCC2)C(=O)CS(=O)CC(=O)Nc2ccc3c(c2)OCO3)cc1` (configuration not stated), for which the inhibition was 0.46%. In the case of `COCCOC(=O)c1sc(=S)n(CCOC)c1N`, the inhibition was 18.6% (active). Take `COc1ccc(C)cc1S(=O)(=O)Nc1cc2c3c(c1)CCC(=O)N3CCC2`: the inhibition is 0.26%. On to `C/C(CC(=O)Nc1ccc(Cl)cc1)=N\NC(=O)C(=O)NCCO`, for which the inhibition is -5.9%.

For the compound `O=C(C1=C(O)C(=O)N(c2ncccn2)C1c1cccs1)c1ccco1` (configuration not stated), the inhibition was 44.3% (active). Turning to `Cc1cccc(C)c1N1CCN(S(=O)(=O)N2CCOCC2)CC1`, the inhibition is 21.5% (active). For the compound `Cc1cc(Br)cn2c(Cc3ccsc3)c(-c3ccc(C#N)cc3)nc12`, the inhibition was 50.3% (active).

As for `O=C(CCS(=O)(=O)c1ccccc1)NC1CCCC1`, the inhibition was 0.44%. As to `CCN(CC)C(=O)CSc1nnc(-c2cnccn2)n1-c1ccc(C)cc1`, the inhibition is -8.84%. `O=C(C1=C(O)C(=O)N(Cc2ccccc2)C1c1cccnc1)c1ccco1` (configuration not stated): the inhibition was -4.41%. `N#Cc1cc([N+](=O)[O-])ccc1NCC1CCCO1` (configuration not stated): the inhibition is 7.82%. Consider `COC(=O)C1=C(C(=O)c2ccc(C)cc2)C(c2ccccc2)n2nnnc2N1` (configuration not stated), for which the inhibition was -7.42%. As for `CC(C)N(C(=O)COC(=O)c1ccccc1C(=O)N1CCN(c2ccc(F)cc2)CC1)C(C)C`, the inhibition was -12.1%.

`COC(=O)c1cc(NC(=O)c2cc(C(C)(C)C)nn2Cc2cccc(C)c2)ccc1N1CCOCC1`: the inhibition is 7.4%. Turning to `C[C@H](CO)N1C[C@H](C)[C@@H](CN(C)C(=O)c2cccc(F)c2)Oc2cc(-c3cncnc3)ccc2S1(=O)=O`, the inhibition was -3.93%.

For `CC1CC(C)CN(c2ccc(S(=O)(=O)N3CCOCC3)cc2)C1` (configuration not stated), the inhibition was 4.68%.

As for `Cc1ccc(S(=O)(=O)CCC(=O)OCC(=O)NCCc2ccc(S(N)(=O)=O)cc2)cc1`, the inhibition is -12.1%. Take `COC(=O)c1cccc(N(C(=O)c2ccco2)C(C(=O)NC2CCCC2)c2ccco2)c1` (configuration not stated): the inhibition is -3.87%. As for `CCOC(=O)NC(=O)C(=CNc1cccc(OC)c1)C(=O)NC(=O)OCC`, the figure is -2.26%; as for `CCCN1C2CCCC1CC(NC(=O)c1cccc(OC)c1)C2` (configuration not stated), -6.23%. For `CCOc1cc(S(=O)(=O)NC2CC(C)(C)NC(C)(C)C2)ccc1F`, the inhibition was -9.09%. With `CC(C)(O)C1=C[N+](=O)CC=C1`, the inhibition is -1.32%. Turning to `CCn1c(CC(=O)Nc2ccc(C)cc2)nnc1SCC(=O)Nc1nc(C)cs1`, the inhibition was 0.33%. As for `Cc1ccn2cc(-c3nonc3C)cc2c1`, the inhibition was 25.1% (active). With `O=C(Nc1ccc(Br)cc1F)C1CC(=O)N(C2CCCCC2)C1` (configuration not stated), the inhibition is -9.6%. For `CC(C(=O)NC1CCCC1)N1CCN(S(=O)(=O)c2ccccc2Cl)CC1` (configuration not stated), the inhibition is 17.4% (active). Turning to `CCOCCCNC(=O)C(NC(=O)c1ccccc1O)c1ccccc1` (configuration not stated), the inhibition is 10.1%. With `CCOC(=O)N1CCN(C(=O)c2cn(C)c3ccc(S(=O)(=O)N(CC)CC)cc3c2=O)CC1`, the inhibition was 1.34%. Turning to `CCn1cc(/C=C(\NC(=O)c2ccc(C)cc2)C(=O)NCCN2CCOCC2)c2ccccc21`, the inhibition was -56.3%.

As to `Cc1ccc2nc(N3C(=O)C(O)=C(C(=O)c4ccco4)C3c3cccc(O)c3)sc2c1` (configuration not stated), the inhibition was -1.95%. With `Cc1ccc(C(=O)O)c(NC=O)c1OCc1ccccc1`, the inhibition is -0.93%. Regarding `COc1cc(OC)c2ccc(=O)oc2c1C(CCN1CCN(c2ccccc2)CC1)c1ccc2c(c1)OCO2` (configuration not stated), the inhibition was -2.01%. For the compound `CCn1c(CNC(=O)c2cc(OC)c(OC)c(OC)c2)cc2cc(C)ccc21`, the inhibition is -10.1%. For the compound `Cc1ccccc1Nc1nc(N)nc(CN2CCN(c3ccccn3)CC2)n1`, the inhibition is 16.7% (active). In the case of `CCS(=O)(=O)N1CCCC(C(=O)NCCCN(C)Cc2ccccc2)C1` (configuration not stated), the inhibition is 0.57%.
